Results reported in PMC4336329 (PLoS ONE, 2015).
The whole screen tested about 310,000 compounds, of which about 14,000 (4.5%) showed an effect of 50% or more. Effects have a minus sign here. The entries come from a sample that favours strong results as a whole.

Each compound was assayed against human ether-à-go-go-related gene (hERG) potassium channel (human, UniProt Q12809) (assay: primary screen, population patch clamp on CHO cells stably expressing hERG; higher = less effect of the substance).
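Also: peak tail current of the secondary pulse compared with the same well before compound.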

Sequence of human ether-à-go-go-related gene (hERG) potassium channel (Q12809 whole entry, looked up): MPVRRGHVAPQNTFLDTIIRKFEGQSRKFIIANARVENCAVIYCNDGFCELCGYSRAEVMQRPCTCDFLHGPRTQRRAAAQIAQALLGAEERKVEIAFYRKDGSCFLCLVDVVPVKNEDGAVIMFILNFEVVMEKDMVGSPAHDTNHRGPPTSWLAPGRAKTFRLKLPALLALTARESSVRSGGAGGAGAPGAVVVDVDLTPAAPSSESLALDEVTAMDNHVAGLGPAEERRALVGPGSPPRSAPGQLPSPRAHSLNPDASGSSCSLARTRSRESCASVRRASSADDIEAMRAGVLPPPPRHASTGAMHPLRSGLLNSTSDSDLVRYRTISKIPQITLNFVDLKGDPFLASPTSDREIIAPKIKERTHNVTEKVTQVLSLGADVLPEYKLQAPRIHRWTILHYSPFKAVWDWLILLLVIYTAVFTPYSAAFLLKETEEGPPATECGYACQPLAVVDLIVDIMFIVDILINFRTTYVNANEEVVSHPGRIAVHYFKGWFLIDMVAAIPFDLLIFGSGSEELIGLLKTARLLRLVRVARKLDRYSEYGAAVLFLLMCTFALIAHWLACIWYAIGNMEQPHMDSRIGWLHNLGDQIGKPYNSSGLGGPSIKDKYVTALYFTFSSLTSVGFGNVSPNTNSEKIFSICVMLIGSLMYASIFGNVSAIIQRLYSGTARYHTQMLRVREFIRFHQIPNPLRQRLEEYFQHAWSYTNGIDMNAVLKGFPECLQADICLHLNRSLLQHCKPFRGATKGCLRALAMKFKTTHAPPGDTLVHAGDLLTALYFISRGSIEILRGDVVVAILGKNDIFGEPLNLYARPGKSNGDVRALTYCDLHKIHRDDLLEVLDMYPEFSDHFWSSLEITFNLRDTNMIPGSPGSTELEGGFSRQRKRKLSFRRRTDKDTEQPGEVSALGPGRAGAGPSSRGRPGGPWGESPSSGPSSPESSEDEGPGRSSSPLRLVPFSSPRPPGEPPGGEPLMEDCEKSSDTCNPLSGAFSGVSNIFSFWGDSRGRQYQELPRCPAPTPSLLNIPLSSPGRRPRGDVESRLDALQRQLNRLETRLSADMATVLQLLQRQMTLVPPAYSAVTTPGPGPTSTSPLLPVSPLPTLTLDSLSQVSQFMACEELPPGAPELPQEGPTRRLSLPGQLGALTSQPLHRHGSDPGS

Row | SMILES | hERG current change (%, negative = inhibition) at 10uM [%]
1 | Cc1cc(C(=O)COC(=O)C(C)NC(N)=O)c(C)n1Cc1ccco1 (stereo not drawn) | 10.5
2 | CC1CCCN(CCCNC(=O)c2nn(C)c3c2CS(=O)(=O)c2ccccc2-3)C1 (stereo not drawn) | -39.8
3 | CN(CC(=O)N1CCc2ccccc21)S(=O)(=O)c1ccc(Cl)cc1 | -51.2
4 | Cc1oc(-c2cc(F)cc(F)c2)nc1CN1CCN(C(=O)c2ccco2)CC1 | -40.5
5 | COc1ccc(C2=CC(=O)CC(c3ccc(F)cc3)C2)cn1 (stereo not drawn) | -61.1
6 | CCC(Cc1c(I)cc(I)c(N)c1I)C(=O)O (stereo not drawn) | -0.155
7 | CC(=O)N(\C=C/C=C/C=C1\Sc2ccccc2C1=O)c1ccccc1 | -3.47
8 | Cc1cc(C)cc(NC(=O)c2ccc(CSc3nnnn3C)cc2)c1 | -24
9 | Cc1cccc(-n2c(SCC(=O)Nc3ccc4c(c3)OCO4)nnc2-c2ccoc2C)c1 | -0.162
10 | O=C(COC(=O)C1CCCCC1)Nc1ccc(N2CCCCC2)cc1 | 2.16
11 | O=C(O)c1ccc2c(c1)OCCOCCOCCOCCOCCO2 | -64
12 | CCOc1ccc(C(CC(=O)O)NC(=O)COc2ccccc2OC)cc1OC (stereo not drawn) | 26.4
13 | O=C1C(NS(=O)(=O)c2ccc(Cl)cc2)=C(N2CCCCC2)C(=O)c2ccccc21 | -13.3
14 | N#Cc1ccc(-c2ccc(Cl)cc2)nc1SCC(=O)c1cccc(Cl)c1 | 28.9
15 | COc1ccc(N2CN=C3SCC(=O)N3C2)cc1 | 11.5
16 | COc1ccc(C2CC(c3ccc(Cl)cc3)=NN2C(C)=O)cc1 (stereo not drawn) | -23.5
17 | COc1ccc(S(=O)(=O)Nc2cccc(-n3cnnn3)c2)cc1 | 1.11
18 | CCn1c(=O)c(C(=O)CN2CCOCC2)c(N)n(Cc2ccccc2)c1=O | -19
19 | O=C(C1CC1)N1CCN(c2ccc(F)cc2)CC1 | 13
20 | Cc1ccccc1NC(=O)CN(C)S(=O)(=O)c1ccc(-c2ccc(=O)[nH]n2)s1 | -78.6
21 | CN1CCc2nc(SCc3cccc(Br)c3)c(C#N)cc2C1 | -11.7
22 | COc1ccc(C(=O)OCC(=O)Nc2sccc2C(N)=O)cc1OC | -0.284
23 | COc1ccc(N2CCN(C(=O)C3CCN(C(=O)c4cccc(Cl)c4)CC3)CC2)cc1 | -29.8
24 | Cc1cccc(CSCCNC(=O)CN(c2cc(C)cc(C)c2)S(C)(=O)=O)c1 | -23.9
25 | CCCC(c1nnnn1Cc1ccc(F)cc1)N1CCN(C)CC1 (stereo not drawn) | -2.88
26 | CC1CCCC(NC(=O)COC(=O)CN2C(=O)C3CCCCC3C2=O)C1C (stereo not drawn) | 10.3
27 | COc1ccc(NC(=O)C/C(C)=N/NC(=O)CCc2ccccc2)c(OC)c1 | 4.6

Row | SMILES | hERG current change (%, negative = inhibition) at 10uM [%]
28 | CCOc1cc(N2CCOCC2)c(OCC)cc1NC(=O)COC(=O)c1cc2ccccc2cc1O | -11.7
29 | Oc1ccc(Nc2nc(-c3ccc(O)cc3)cs2)cc1 | 18.9
30 | CCN(CC)CC(O)COc1ccccc1C(=O)CCc1ccccc1 (stereo not drawn) | -3.49
31 | Cc1ccc(C)c(OCC(O)CN2CCc3ccccc3C2)c1C.Cl (stereo not drawn) | -65.3
32 | O=C(O)Cc1sc(Nc2ccccc2)nc1-c1ccc(Cl)cc1 | 14.6
33 | CCCC(=O)OCC(=O)Nc1cc(Cl)ccc1[N+](=O)[O-] | 16.8
34 | COc1cc(NC(=O)Cc2ccc(F)cc2)cc(OC)c1OC | 16.2
35 | CSc1ccccc1NC(=O)CN(C)CC(=O)Nc1ccc(Cl)cc1[N+](=O)[O-] | -31.6
36 | CCOC(=O)C1CCCN(C(=O)COc2ccc(S(=O)(=O)N(CC)c3ccccc3)cc2)C1 (stereo not drawn) | -51.8
37 | COc1ccc(NC(=O)c2oc3ccccc3c2NC(=O)C2CCCO2)cc1OC (stereo not drawn) | -17.8
38 | CCOC(=O)N1CCC(N2CCN(c3ccccc3)CC2)CC1.Cl | -21.4
39 | O=C(CSc1nnc2c(Cl)cc(C(F)(F)F)cn12)N(Cc1ccccc1)Cc1ccccc1 | -28.6
40 | CCOC(=O)c1c(NCC2CCCO2)c2ccccc2[nH]c1=O (stereo not drawn) | 0.695
41 | O=C(Cc1csc(NC(=O)Nc2cccc(Cl)c2)n1)NCc1cccnc1 | -53.8
42 | Cc1ccc2c(c1)C1CN(C)CCC1N2S(=O)(=O)c1cccc(C(F)(F)F)c1 (stereo not drawn) | -40.1
43 | Cc1ccc(S(=O)(=O)N(C)c2ccc(OCC(=O)Nc3nc4ccccc4s3)cc2)cc1 | 17.8
44 | COc1cccc(CNC(=S)Nc2cc(C)cc(C)c2)c1 | 6.62
45 | CN(C(=O)CN1CC=C(c2ccccc2)CC1)c1c(N)n(Cc2ccccc2)c(=O)[nH]c1=O | 25.8
46 | CC(=O)Nc1sc2c(c1CN1CCN(C)CC1)CCCC2 | -1.92
47 | COc1ccc(S(=O)(=O)NCc2ccco2)cc1C(=O)N1CCOCC1 | 21
48 | Cl.OC(COC(c1ccc(Cl)cc1)c1ccc(Cl)cc1)CN1CCN(c2ccccn2)CC1 (stereo not drawn) | -82.4
49 | Cc1ccc2sc(N(CCN(C)C)C(=O)c3ccc(S(=O)(=O)N4CC(C)OC(C)C4)cc3)nc2c1C.Cl (stereo not drawn) | 1.87
50 | CSc1ccc(CN2CCC(Cc3ccccc3)CC2)cc1 | -65.4
51 | O=C(Nc1cccc(C(=O)O)c1)/C(=C\c1ccccc1Cl)NC(=O)c1ccco1 | 6.89
52 | C=CCOc1ccccc1CN1CCC(Cc2ccccc2)CC1 | -70.3
53 | COc1cccc(NC(C)=[N+](C)CCNS(=O)(=O)c2ccc(Cl)cc2)c1.[I-] | -64.4
54 | CCCCNC(=O)CCc1nc2cccnc2n1Cc1ccc(OC)cc1 | -18.1
